Here are results for 24 molecules from PubChem BioAssay.

Inconclusive results are not listed. Calls of active or inactive are those of the source. Unless noted, cut-off not given; nearly all actives show AC50 up to about 26 µM.

The nature of assay [1]: growth inhibition of DIPG glioma cells, dose response, cell-based, SU-DIPG-XIII, MIPE5.0, CellTiter-Glo, qHTS (AID 1347064; cut-off not given, nearly all actives have AC50 up to about 23 µM;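 on AC50: cells exposed to compound for 48 hours before the viability read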). To be noted: SU-DIPG-XIII viability, CellTiter-Glo ATP luminescence. A general note: In ATP-based viability assays light output follows the ATP content of the culture.
The nature of assay [2]: viability loss in pontine glioma line – cell-based, SU-DIPG-XXV, MIPE5.0, CellTiter-Glo, qHTS, dose response (AID 1347065).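 Further: cells exposed to compound for 48 hours before ATP readout.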 To be noted: CellTiter-Glo ATP luminescence.
The nature of assay [3]: JHH-DIPG-1 glioma cell viability, MIPE5.0 library, CellTiter-Glo luminescence, qHTS (AID 1347067).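 Further: cells exposed to compound for 48 hours before readout.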 The conditions noted are these: JHH-DIPG-1 glioma viability, CellTiter-Glo ATP luminescence.
The nature of assay [4]: SU-DIPG-XXV glioma cell viability, MIPE5.0 library, qHTS (AID 1347068; cut-off not given, nearly all actives have IC50 up to about 30 µM;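 on IC50: cells exposed to compound for 48 hours before viability readout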). On the technique in general: Quantitative high-throughput screening tests each substance at several concentrations.
The nature of assay [5]: sensitizers of A549 cells to miR-34 induction, primary screen, imaging, A549 dox-inducible miR-34, nuclei and caspase counts (AID 1347080;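 active means compounds whose cell count with miR-34 switched on is under 0.7 times the count with it off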). The conditions noted are these: A549 miR-34 inducible, Hoechst nuclei count, 48 h.
The nature of assay [6]: survival rescue of mitochondrial mutant cells in low glucose, primary screen, MELAS cybrids, Rieske KO mouse fibroblasts, CellTiter-Glo (AID 1508586;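 active means mean z-score across replicates of 1.96 or higher in either the MELAS or the Rieske mutant cell line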;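 further: z relative to plate mean and SD of compound and empty wells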).

As for `N#Cc1ccc(-c2c(-c3ncn[nH]3)sc(N3CCOCC3)c2C#N)c(F)c1`, the AC50 in assay [1] was 5.9 µM (active); in assay [2] it was 1.48 µM (active); in assay [3], 10.5 µM (active). Also, in assay [4], the IC50 was 4.68 µM (active).

For the molecule `CCS(=O)(=O)Nc1ccc(Oc2ccc(F)cc2F)c(-c2cn(C)c(=O)c3[nH]ccc23)c1`, the AC50 in assay [1] was 0.105 µM (active); in assay [2] it was 2.95 µM (active); in assay [3], 4.68 µM (active).

Regarding `Cc1ccc(-n2c(C)cc(-c3nnc4n3CCCCC4)c2C)cc1`, the AC50 is 14.8 µM (active) in assay [1], 20.9 µM (active) in assay [2] and 18.6 µM (active) in assay [3].

`CNC(=O)c1c(C)oc2cc(Oc3ncnc4cc(OC)c(OC)cc34)ccc12`: the AC50 is 9.34 µM (active) in assay [1] and 6.61 µM (active) in assay [2].

In the case of `COC1(c2sc3c(N4CCOCC4)nc(-c4cnc(N)nc4)nc3c2C)COC1`, the figures for the AC50 in assay [1], in assay [2] and in assay [3] were 0.661 µM (active), 0.132 µM (active) and 0.525 µM (active), respectively. Further, in assay [4], the IC50 was 1.18 µM (active).

With `c1ccc(CNCc2ccc(CN3CCCNCCNCCCNCC3)cc2)nc1`, the molecule was classed as inactive in assay [1], in assay [2], in assay [3] and in assay [4].

As for `Cc1c(C(=O)Nc2ccc(Oc3ccnc4[nH]cc(-c5ccccc5)c34)c(F)c2)c(=O)n(-c2ccc(F)cc2)n1C`, the AC50 was 16.6 µM (active) in assay [1], 5.25 µM (active) in assay [2] and 16.6 µM (active) in assay [3].

In the case of `O=C(Cc1cccc(OC(F)(F)F)c1)Nc1ccc(CCCCc2nnc(NC(=O)Cc3ccccn3)s2)nn1`, the AC50 in assay [1] was 13.2 µM (active); in assay [2], 14.8 µM (active); in assay [3], 20.9 µM (active). Moreover, in assay [4], the call was inactive.

`CCCCOC(=O)NS(=O)(=O)c1sc(CC(C)C)cc1-c1ccc(Cn2ccnc2)cc1`: the outcome in assay [1] and in assay [4] was inactive. The AC50 in assay [2] and in assay [3] was 20.9 µM (active) each time.

On to `Cc1ccc(NC(=O)[C@H]2CCCN(C(=O)c3c(C)cccc3F)[C@H]2c2ccc(NC3CCCC3)cc2)cc1C(F)(F)F`, for which the result in assay [1], in assay [2], in assay [3] and in assay [4] was inactive.

As for `O=C1OC(COc2ccccc2[N+](=O)[O-])CC1Cc1ccccc1` (configuration not stated), the outcome in assay [1], in assay [2], in assay [3] and in assay [4] was inactive.

On to `OC(c1ccc(-c2ccc(CN3CCN(Cc4ccncc4)CC3)cc2)c(F)c1)(C(F)(F)F)C(F)(F)F`, for which the result in assay [1], in assay [2], in assay [3] and in assay [4] was inactive.

`CN1C(=O)N[C@H](Cc2c[nH]c3c(Cl)cccc23)C1=O`: the outcome in assay [1], in assay [2] and in assay [3] was inactive.

On to `Cc1ccc(S(=O)(=O)Nc2cc(C(F)(F)F)ccc2C(=O)Nc2nc(-c3ccccc3)cs2)cc1`, for which the AC50 in assay [1] was 4.17 µM (active); in assay [2] it was 3.72 µM (active); in assay [3], 3.32 µM (active). Besides, the IC50 in assay [4] was 4.68 µM (active).

`C=Cc1cc(O)cc2nc(-c3ccc(O)c(F)c3)oc12`: the molecule was classed as inactive in assay [1], in assay [2], in assay [3] and in assay [4].

`Cc1c(NC(=O)c2cc(C(N)=O)nc3cc(F)ccc23)c(C(F)(F)F)nn1Cc1ccc(C(C)(C)C)cc1`: the AC50 in assay [1] was 26.3 µM (active); in assay [2], 20.9 µM (active); in assay [3], 23.5 µM (active).

Turning to `CN(C)C(=O)c1cc2cnc(Nc3ccc(N4CCNCC4)cn3)nc2n1C1CCCC1`, the molecule was called inactive in assay [1], in assay [2], in assay [3] and in assay [4]. The fold change in assay [5] (stronger effect = lower value, cell number ratio, induced over uninduced) is 1 (inactive); in assay [5] (measured here: relative caspase fold change +Dox/-Dox), 0.436. The cell count in assay [5] (measured here: total cells with miR-34 induction, stronger effect = lower value) amounted to 5240; in assay [5] (measured here: total cells without miR-34 induction) it was 5220. Further, the z-score is -0.462 (inactive) in assay [6] (MELAS cybrid survival, CellTiter-Glo 48 h, stronger effect = higher value) and -0.582 in assay [6] (Rieske KO mouse fibroblast survival, CellTiter-Glo 72 h).

On to `O=C(NC[C@H](O)CN1CCc2ccccc2C1)c1ccnc(NC2CCC2)c1`, for which the molecule was called inactive in assay [1], in assay [2] and in assay [4]. Further, the AC50 in assay [3] is 23.5 µM (active).

On to `C[C@@H](C(=O)Nc1ccc(Cl)cc1)C1CCC(c2ccnc3ccc(F)cc23)CC1` (some centres not stated), for which the molecule was classed as inactive in assay [1], in assay [2] and in assay [3].

Turning to `O=C(NO)c1cnc(NC2(c3ccccc3)CC2)nc1`, the results for the AC50 in assay [1], in assay [2] and in assay [3] were 3.32 µM (active), 2.95 µM (active) and 2.95 µM (active), respectively.

With `NC(=O)c1cnc(N[C@@H]2CCCC[C@@H]2N)nc1Nc1cccc(-n2nccn2)c1`, the AC50 in assay [1] is 7.42 µM (active); in assay [2], 5.25 µM (active); in assay [3], 23.5 µM (active). Further, the IC50 in assay [4] is 18.6 µM (active).

In the case of `CCN1C(=O)CNc2ncc(-c3ccc(-c4ncn[nH]4)nc3C)nc21`, the values for the AC50 in assay [1], in assay [2] and in assay [3] were 4.17 µM (active), 1.48 µM (active) and 5.9 µM (active), respectively. The IC50 in assay [4] was 8.33 µM (active).

On to `CONC(=O)Nc1ccc(-c2sc3c(c2CN(C)C)c(=O)n(-c2ccc(OC)nn2)c(=O)n3Cc2c(F)cccc2F)cc1`, for which the molecule was called inactive in assay [1], in assay [2] and in assay [3].

With `COc1ccc(-n2cnc3cc(C(=O)N4CCCCC4)ccc32)cc1`, the call in assay [1], in assay [2], in assay [3] and in assay [4] was inactive.

The term AC50 denotes the concentration giving half of the maximal activity seen. What is called IC50 is the concentration needed to halve the response being measured.
